# USP17 block: inhibitors of human USP17 deubiquitinase. Ubiquitin carboxyl-terminal hydrolase 17-like protein 5 (Homo sapiens), A8MUK1. purified USP17, Ub-rhodamine cleavage fluorescence, 3 h. inhibition, % at 50 µM. 6.5% of 47,000 active. AID 1645855, 2021
# USP7 block: inhibitors of human USP7 deubiquitinase; Ubiquitin carboxyl-terminal hydrolase 7 (Homo sapiens), Q93009; purified USP7, Ub-rhodamine cleavage fluorescence; inhibition, % at 20 µM; 0.3% of 47,000 active; AID 1645854, 2021
# USP10 inh: inhibitors of human USP10 deubiquitinase; Ubiquitin carboxyl-terminal hydrolase 10 (Homo sapiens), Q14694; 1.1% of 47,000 active; inhibition, % at 20 µM; purified USP10, Ub-rhodamine fluorescence, 60 min; AID 1645856, 2021
# USP30 inh: inhibitors of human USP30 deubiquitinase; Ubiquitin carboxyl-terminal hydrolase 30 (Homo sapiens), Q70CQ3; purified USP30, Ub-rhodamine cleavage fluorescence; inhibition, % at 25 µM; 5.3% of 47,000 active
# Target sequence (Q70CQ3 whole entry, looked up): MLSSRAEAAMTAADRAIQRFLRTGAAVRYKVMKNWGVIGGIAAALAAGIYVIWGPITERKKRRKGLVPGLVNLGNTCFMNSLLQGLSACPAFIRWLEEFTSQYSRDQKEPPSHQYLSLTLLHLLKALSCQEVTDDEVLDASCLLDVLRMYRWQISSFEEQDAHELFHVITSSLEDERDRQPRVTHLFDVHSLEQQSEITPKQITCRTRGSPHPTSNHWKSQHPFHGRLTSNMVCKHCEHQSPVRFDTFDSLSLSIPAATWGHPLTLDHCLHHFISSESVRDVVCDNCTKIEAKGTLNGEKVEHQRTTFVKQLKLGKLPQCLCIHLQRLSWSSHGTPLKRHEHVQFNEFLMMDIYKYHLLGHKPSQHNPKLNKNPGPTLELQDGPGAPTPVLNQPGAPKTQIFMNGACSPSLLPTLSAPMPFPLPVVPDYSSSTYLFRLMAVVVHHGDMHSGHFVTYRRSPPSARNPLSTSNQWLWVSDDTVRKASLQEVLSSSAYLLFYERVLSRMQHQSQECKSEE
# USP8 block: inhibitors of human USP8 deubiquitinase; purified USP8, Ub-rhodamine cleavage fluorescence, 30 min; inhibition, % at 20 µM; 4.2% of 47,000 active; AID 1645853, 2021
# UCHL1 block: inhibitors of human UCHL1 deubiquitinase | Ubiquitin carboxyl-terminal hydrolase isozyme L1 (Homo sapiens), P09936 | purified UCHL1, Ub-rhodamine cleavage fluorescence | inhibition, % at 20 µM | 0.2% of 47,000 active
# Hits are given with their value; n = inactive; x = not tested or not shown. This is a sample that favours compounds with a hit; in the whole collection about 13% have one here. Rule as the data show it: active = inhibition above about 30%; inactive = the rest.
SMILES,USP17 block,USP7 block,USP10 inh,USP30 inh,USP8 block,UCHL1 block
COc1cccc(-c2cc(C(=O)Nc3ccccc3)[nH]n2)c1,39,n,n,35,n,n
COc1ccc(NC(=O)CN2CCC3(CC2)Nc2cc(Cl)ccc2C2=NCCN23)cn1,n,n,n,n,n,n
O=C(c1ccccc1F)N1CCC(c2[nH]nc3nccnc23)CC1,n,n,n,35,n,n
O=S(=O)(c1ccc(F)c(F)c1)N1CCCN(c2cc(-c3ccccn3)[nH]n2)CC1,x,n,n,n,n,n
COc1cccc(NC(=O)c2cnc(N3CCCC3)nc2C)c1,n,n,n,n,n,n
COc1ccc(-c2nc(-c3ccccc3)[nH]c2S(=O)(=O)CC(=O)Nc2ccc(F)cc2)cc1,36,n,n,n,n,n
Cc1cc(C)nc(Nc2ccc(C3CCN(C(=O)c4cc5ccc(F)cc5[nH]4)CC3)nc2)n1,n,n,n,n,n,n
COc1ccc(-c2ccc(SCC(=O)Nc3ccc(F)cc3)nn2)cc1OC,n,n,n,n,83,n
Cc1c(C)n(-c2ccc(Br)cn2)c2ncnc(NCCCO)c12,n,n,n,59.5,n,n
CCc1ccc(-n2nc(C)c3c2NC(=O)CC3C(=O)c2ccc3c(c2)OCCO3)cc1 (configuration not stated),57,n,n,n,n,n
CCOc1ccc(NC(=O)COc2cccc3c2CCN(CC)C3=O)cc1,n,n,n,n,n,n
O=C(Cc1ccccc1)Nc1oc2ccccc2c(=O)c1-c1ccc2c(c1)OCO2,n,n,n,32,n,n
Cc1cc(C)cc(NC(=O)c2c(C)oc3nc[nH]c(=O)c23)c1,33.4,n,n,n,n,n
CC(NC(=O)c1ccc2cn[nH]c2c1)c1ccccc1 (configuration not stated),n,n,n,n,n,n
Cc1ccccc1-c1nc(CN(C)S(=O)(=O)c2ccccc2)c(C)o1,n,n,n,55.5,n,n
O=C(NCc1ccco1)c1ccc(Cn2c(=O)c3sccc3n(Cc3cc(=O)n4ccccc4n3)c2=O)cc1,69.6,n,n,40.4,67.8,n
Cc1ccc(NC(=O)CC2Nc3ccccc3NC2=O)cc1[N+](=O)[O-] (configuration not stated),41.0,n,n,48.8,65.8,n
Cc1nn(C)cc1C(=O)N1CCC2(CC1)CC1(CO2)Nc2ccccc2-n2cccc21 (configuration not stated),38,n,n,n,57,n
Cc1cc(C)n2ncc(C(=O)NCC(F)(F)F)c2n1,n,n,n,n,n,n
Cc1cccc(CNC(=O)c2ccc(-c3nnc(-c4cccc(C)c4)o3)cc2)c1,82,n,n,n,n,n
Cc1ccccc1CC(=O)NC(C)C(=O)Nc1nc2ccccc2[nH]1 (configuration not stated),n,n,n,n,n,n
O=C(Nc1ccccc1F)c1cc(-c2cccnc2)n[nH]1,70,n,n,x,n,n
N#Cc1ccc(Cl)cc1NC(=O)COc1cccnc1[N+](=O)[O-],50,n,n,31,n,n
CCS(=O)(=O)N1Cc2ccccc2CC1C(=O)N=c1sc2ccccc2n1C (configuration not stated),n,n,n,n,n,n
Cc1ccc(NC(=O)Nc2ccc(C)n(CC(=O)Nc3cccc(C)c3)c2=O)cc1,n,30.5,52.9,n,93.8,n
SMILES,USP17 block,USP7 block,USP10 inh,USP30 inh,USP8 block,UCHL1 block
COc1cccc(S(=O)(=O)N2CCC(c3nc(-c4cccnc4)no3)CC2)c1,n,n,n,n,n,n
Cc1ccc(C)c(N(CC(=O)NCCN2CCOCC2)S(=O)(=O)c2ccccc2)c1,n,n,n,n,n,n
CCOCCn1ccc2c(OCC(=O)Nc3ccc4c(c3)OCCO4)cccc2c1=O,66.0,n,n,84.2,n,n
O=c1[nH]c(Cc2ccc([N+](=O)[O-])cc2)nc2scc(-c3ccccc3)c12,n,n,n,n,n,n
CCn1c(=O)c(N2CCCC(C(=O)NCCCN3CCOCC3)C2)nc2cccnc21 (configuration not stated),n,n,n,n,n,n
COc1cc(NC(=O)Cn2c(=O)n(-c3ccc(CC(=O)NC4CCCC4)cc3)c(=O)c3ccccc32)cc(OC)c1,41,n,n,n,63,n
CCOc1ccc(NC(=O)Cn2c(=O)n(CCC(=O)NCc3ccco3)c(=O)c3ccccc32)cc1,71.3,n,44.6,n,45.0,n
COc1ccc2c(CCN=C(NC(C)=O)Nc3nc(C)cc(C)n3)c[nH]c2c1,n,34,n,x,n,n
CSc1ncc(C(=O)NC(C)c2ccccc2)c(-c2ccccc2)n1 (configuration not stated),60.3,n,n,n,n,n
COc1ccc(-c2cnnn2-c2ccc(NC(=O)c3c(F)cccc3F)cc2)cc1OC,x,n,n,83,n,n
CCOC(=O)c1noc2ncnc(Nc3ccc(N4CCC(C)CC4)cc3)c12,n,n,n,n,50,n
CCC1CCCCN1C(=O)c1cc2c(=O)n3ccccc3nc2n1Cc1ccccc1 (configuration not stated),n,n,n,30.5,n,n
CC(C)N(c1ccccc1)c1ccc(NC(=O)c2ccccc2[N+](=O)[O-])cc1,n,n,n,n,n,n
COc1ccccc1OC(C)C(=O)Nc1noc(-c2ccccc2)n1 (configuration not stated),n,n,n,n,n,n
O=C(Cc1ccc(-n2c(=O)c3ccccc3n(Cc3cccc(F)c3)c2=O)cc1)NC1CCCC1,n,n,n,n,n,n
Cc1ccc(NC(=O)Cc2nc(-c3ccccn3)n[nH]2)cc1C,n,n,n,n,n,n
COc1ccc2nc3c(cc2c1)CN(CC1CC1)C(=O)CO3,n,n,n,40,n,n
CN(C)c1nc(NCc2ccccc2)nc(Oc2ccc(=O)[nH]n2)n1,n,n,n,31,n,n
O=C(CSc1ncnc2c1oc1ccccc12)Nc1cccc2ccccc12,n,n,n,n,n,n
COc1cc2c(cc1OC)-c1cc(OCCN3CCCCC3)nc(=O)n1CC2,n,n,n,n,n,n
N#Cc1ccccc1Cn1c(=O)n(CCC(=O)N2CC=C(c3ccccc3)CC2)c(=O)c2ccccc21,n,n,n,n,n,n
CCOc1ccc(CNC(=O)c2nnc(C(=O)Nc3ccc(OC)cc3)s2)cc1,n,n,n,n,n,n
COc1cccc(-c2ccc3nc(C4CCN(C(=O)N(C)C)CC4)nn3c2)c1,n,n,n,n,n,n
CCCn1nnc2cc(S(=O)(=O)N3CCCC(C(=O)NCCc4ccco4)C3)ccc21 (configuration not stated),39.3,n,n,n,n,n
Cn1cnnc1-c1cccc(NC(=O)Nc2cccc3ccccc23)c1,41.8,n,n,n,69.9,n
